TDP1 inh = inhibitors of human tyrosyl-DNA phosphodiesterase TDP1; Q9NUW8; recombinant TDP1, AlphaScreen DNA substrate cleavage; Potency, µM (highest dose often 130 µM), for inactives: at the highest dose activity change, negative = inhibition, usual class: inhibitors; 350,000 tested, 0.28% active; note: nearly all actives have a fitted effect of over 40% in size
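Tdp1 1 nM final; 15 min RT w/ cpd; substrate 15 nM, 5 min; beads 10 ug/ml, 10 min; AlphaScreen read. Neg ctrl: no enzyme.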
BLM helicase inh = blocks DNA unwinding by human BLM helicase; P54132; recombinant BLM DNA unwinding, fluorescence dequenching; Potency, µM (top dose mostly 56.1 µM), inactives show at the top dose activity change, negative = inhibition, most hits filed as inhibitors; 350,000 tested, 0.2% active; AID 2528;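 note: plate controls were vehicle for no effect and no enzyme for full effect; nearly all actives have a fitted effect of over 35% in size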
APE1 inh = inhibitors of human APE1 endonuclease; P27695; recombinant APE1, TAMRA/BHQ-2 abasic DNA cleavage fluorescence; Potency, µM (titrated, usually from 65.8 µM), for inactives: top-dose activity change, negative = inhibition, actives largely listed as inhibitors; 350,000 tested, 0.35% active; AID 2517;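 note: plate controls were vehicle for no effect and reference inhibitor for full effect; nearly all actives have a fitted effect of over 55% in size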
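Activity was derived from the fluorescence gain between first and third kinetic reads (60 s intervals, ex 525/em 598 nm) after 50 nM THF-abasic TAMRA/BHQ-2 duplex was added to 0.75 nM APE1 preincubated 15 min with compound.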
GCN5L2 inh = blocks human GCN5L2 histone acetyltransferase; Q92830; GCN5L2 HAT assay, ThioGlo1 CoA-SH fluorescence; Potency, µM (series often up to 58.9 µM), for the others: top-dose activity change, negative = inhibition, actives largely listed as inhibitors; 390,000 tested, 0.21% active; AID 504327
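Free CoA generated was detected with ThioGlo1 (50uM) fluorescence at Ex340nm/Em540nm, read immediately and after 20 min at room temperature. Enzyme, 20 nM in HEPES pH 7.5 buffer, saw compounds 15 min before adding 75uM H3(1-25) peptide and 70uM acetyl-CoA.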
RECQ1 helicase = inhibitors of human RECQ1 DNA helicase; P46063; RECQ1 DNA unwinding, red fluorescence kinetic read; Potency, µM (top dose mostly 57.3 µM), without a hit: at the top dose activity, negative = inhibition, usual class: inhibitors; 240,000 tested, 0.54% active;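 note: plate controls were vehicle for no effect and no enzyme for full effect; nearly all actives have a fitted effect of over 30% in size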
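RECQ1T1 50 nM; forked duplex (20 bp + 30-nt ss tails) 200 nM, ATP 2 mM final; pH 8.0, 2 mM MgCl2, 2.5 ug/ml poly(dI-dC); 15 min compound preincubation; discontinuous kinetic read over 2 h at RT.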
* hit, by the source's call; i = inactive; ? = inconclusive; . = no result shown; ! = a repeat was not active; [ ] = remark or other dose. This is a sample that favours compounds with a hit; in the whole collection about 0.87% have one here. Calls come from the whole dose curve; as a rule, active = well fitted curve in the direction sought with a large enough effect; inconclusive = small, poorly fitted or top-dose-only effect, or another doubt; inactive = no such curve, though single readings can be large; an effect the other way counts as inactive or inconclusive. Unless noted, % is set by controls: 0 for no effect and ±100 for the full control effect; potency is the fitted concentration of half-maximal effect.

SMILES	TDP1 inh	BLM helicase inh	APE1 inh	GCN5L2 inh	RECQ1 helicase
COc1cc(/C=N/NC(N)=O)ccc1OCC(=O)Nc1ccc(C)c(C)c1	-5%	10µM*	5%	-2%	-3%
CCOC(=O)c1c(N)sc(=S)c2c1CCC2	.	-27%	35µM*	-4%	?
O=C(O)c1ccc2c3c(cccc13)C(=O)N(c1ccccc1)C2=O	.	-13%	?	-17%	?
Cn1ncc([N+](=O)[O-])c1C(=O)Nc1ccc(-c2nc3ccccc3[nH]2)cc1	3%	-6%	-3%	-13%	?
Cc1nnc(N=c2ssnc2Cl)o1	-4%	.	-6%	2.8µM*	.
CCc1ccc(S(=O)(=O)/N=C2\C=CC(=O)c3ccccc32)cc1	8%	-27%	15%	-6%	-30%
Cc1c(P(=S)(c2ccccc2)c2ccccc2)c2ccccc2n1C(=O)Cc1ccccc1	0%	.	.	.	.
O=C(NNC(=O)C1[C@H]2CCCC[C@@H]12)Nc1cccc2ccccc12 (some centres not stated)	1%	1%	0%	25µM*	i
O=c1c(O[C@H]2O[C@@H](CO)[C@H](O)[C@@H](O)[C@@H]2O)c(-c2ccc(O)cc2)oc2cc(O)cc(O)c12	-14%	.	21µM*	-7%	.
CN=c1scc(C)n1/N=C/c1cc(Br)c(O)c(OC)c1	-4%	-7%	0%	-24%	i
Cc1nc2ccc(C(=O)O)cc2c2c1CC(C)S2 (configuration not stated)	20µM*	5%	?	-13%	i
O=C1NC(=S)S/C1=C/c1ccc(OC(=O)c2ccco2)cc1	50µM*	-14%	-5%	-24%	.
COc1cc(F)c(S(=O)(=O)N2CCN(S(=O)(=O)c3cccc(NC(C)=O)c3)CC2)c(F)c1	2%	.	.	.	.
COc1cc(/C=N/NC(=O)COc2c(C)cc([N+](=O)[O-])cc2C)ccc1OC(=O)c1ccccc1Br	3%	-3%	0%	-7%	-8%
COc1ccc(C)cc1NC(=O)C(OC(=O)CNC(=O)c1ccccc1)c1ccccc1 (configuration not stated)	126µM*	.	.	.	.
Cc1c(C(=O)N/N=C/c2ccc(-c3ccccc3[N+](=O)[O-])o2)sc(N)c1C#N	.	7.9µM*	1%	-5%	-10%
Cc1nc(SCC(=O)Nc2ccc(S(=O)(=O)N3CCOCC3)cc2)c2c(C)c(C)sc2n1	2%	.	-5%	-4%	.
O=C(Nc1nnc(S(=O)(=O)N2CCCCC2)s1)c1ccc(Cl)cc1	0%	-7%	-10%	11µM*!	.
O=C(CCCCCNC(=O)c1ccccc1)N/N=C/c1ccco1	40µM*	-9%	?	-6%	1%
O=C(N/N=C/c1ccc([N+](=O)[O-])o1)c1cc2c(ccc3ccccc32)o1	0%	7.9µM*	18%	-15%	-2%
Cc1ccc(Cn2ncc3c4sc(C)cc4n(C)c3c2=O)cc1	-7%	.	.	.	.
CC(=O)NS(=O)(=O)c1ccc(NC(=O)c2ccc(NC(=O)c3cccs3)cc2)cc1	45µM*	.	?	-3%	.
COc1ccc(CCN(C)CCC(=O)Nc2cc(C)ccc2C)cc1OC	6%	-8%	5%	1.6µM*	-2%
CCC(CC)C1C(C#N)=C(N)Oc2cc(C)oc(=O)c21 (configuration not stated)	2%	-5%	17%	-3%	-11%
Oc1ccc(/C=N/NC(=S)Nc2cccnc2)c(O)c1O	.	-20%	0.79µM*	-9%	3.5µM*
SMILES	TDP1 inh	BLM helicase inh	APE1 inh	GCN5L2 inh	RECQ1 helicase
CN(C)c1ccc(-c2nccc(Nc3ccc(F)cc3)n2)cc1	.	-18%	-4%	-27%	-13%
O=C1CCCC/C1=C\Nc1ccc(S(=O)(=O)Nc2cnc3ccccc3n2)cc1	0%	1%	-1%	22µM*	i
Cc1ccc(-c2nnc(Nc3ccc(OCC(N)=O)cc3)c3ccccc23)cc1S(=O)(=O)N(C)C	-1%[12.3 µM]	-6%	.	1%	.
Cc1cc(C)cc(N2C(=O)CN(Cc3sccc3C)C2=S)c1	-8%	-10%	-28%	-5%	-13%
Cc1ccc(N[S+](=O)([O-])c2cc3c(cc2CCc2ccccc2)NC(=O)CO3)cc1C	2%	.	.	.	.
COc1ccc(-c2csc(NC(=O)CC(NC(C)=O)c3ccccc3)n2)cc1OC (configuration not stated)	79µM*	3%	-3%	-7%	.
c1ccc(N2N=C(c3cccs3)CC2c2ccco2)cc1 (configuration not stated)	.	-8%	-6%	?	?
O=C(N/N=C/c1cc(Br)c(Br)o1)c1cc2ccccc2o1	50µM*	-9%	?	-16%	.
COc1ccc2c(Cl)c(-c3nnc(SCC(=O)c4ccccc4)n3C)sc2c1	89µM*	-15%	-2%	1%	i
C=CCn1c(SCc2nc3sc(C(=O)O)c(C)c3c(=O)[nH]2)nnc1-c1ccc(C(C)(C)C)cc1	20µM*	-5%	?	-1%	-2%
CC(=O)c1c(C(C)=O)c(C)n(-c2ccc(C(=O)O)cc2)c1C	0%	-4%	0%	-1%	-7%
CCCCCCCCCCCCCCCC(=O)NCC(=O)O	4%	-3%	3%	.	-8%
C#CCOc1ccc(-c2no[n+]([O-])c2C#N)cc1	.	.	-9%	.	.
CCCc1nnc(NC(=O)c2cc(=O)c3cc(Cl)ccc3o2)s1	1%	1%	.	-5%	.
Cn1c(N)c(C(=O)COC(=O)Cc2cccs2)c(=O)n(C)c1=O	-5%	.	4%	0%	.
C/C=C/c1ccc(OCC(=O)O)c(OC)c1	3%	-8%	0%	-1%	-9%
CCc1ccccc1SCc1noc(C(=O)NCC2CCCO2)c1C(=O)O (configuration not stated)	3%	-14%	11%	-24%	-10%
Cc1c(C(=O)O)c(O)cc2c1C(=O)c1c(O)c([C@@H]3O[C@H](CO)[C@@H](O)[C@H](O)[C@H]3O)c(O)c(O)c1C2=O	3%	.	14µM*!	-9%	.
CC(C)CCCC(C)CCCC(C)CCCC(C)C(=O)O (configuration not stated)	2%	?	-1%	11µM*	-11%
CCN1C(=O)[C@H]2[C@H]3[C@H](O)[C@H](O)C/C(=N/O[C@@H](C)CN4CCCc5nc(C)c(C)cc54)[C@@H]3CC[C@@H]2C1=O	7%[21 µM]	-2%[12.4 µM]	-4%[12.4 µM]	.	i[11.5 µM]
Cc1cc(Cl)ccc1N=c1ssnc1Cl	3%	0%	13%	28µM*	i
COc1ccc(CC(=O)OC(C)C(=O)c2ccc(C)cc2)cc1 (configuration not stated)	79µM*	-7%	-6%	-5%	.
COc1cccc(CNC(=O)c2cnc(N3CCCCC3)c3ccccc23)c1	3%	-7%	.	-5%	.
O=S(=O)(O)c1cccc2c(N=Nc3ccc(O)c4ncccc34)cccc12	.	?	24µM*	?	.
COc1ccc2[nH]c(=O)c(CN(C3CCCCC3)C(c3nnnn3Cc3ccco3)C(C)C)cc2c1 (configuration not stated)	0%	-20%	-1%	-24%	28µM*
SMILES	TDP1 inh	BLM helicase inh	APE1 inh	GCN5L2 inh	RECQ1 helicase
CSc1ccc(C=NNc2ccc(S(=O)(=O)Nc3ccccc3C(=O)O)cc2[N+](=O)[O-])cc1	-18%	.	8.4µM*	?	.
CCNc1ncc2nc(-c3ccccc3)c(=O)n(Cc3cccc(OC)c3)c2n1	.	3%	2%	-8%	-9%
CCN(CC)Cc1oc(CO)cc(=O)c1O	50µM*	-9%	-11%	-5%	1%
O=C(CNC(=O)c1cccs1)NCC(=O)OCc1ccccc1Cl	2%	-1%	-1%	3.2µM*	-3%
CN(Cc1ccccc1)C(=O)c1ccco1	0%	-7%	4%	-7%	i
CCc1ccc(CN2CCC(CO)(CC3CCCCO3)CC2)o1 (configuration not stated)	5%	-1%	3%	18µM*	i
CCc1nn2c(=O)cc(COc3ccc(/C=C4\C(=N)N5N=C(C)SC5=NC4=O)cc3)nc2s1	?	13µM*	?	?	?
O=C1NN(c2ccc(F)c(Cl)c2)C(=O)/C1=C\c1cccc(OC(=O)c2cccs2)c1	7%	-14%	-2%	-23%	i

High-throughput results from PubChem BioAssay.
